PubChem BioAssay AID1259422 (The Scripps Research Institute Molecular Screening Center, 2018)
Where “and” joins values, the source holds several entries; their conditions need not be identical. Equal entries are not always repeated. Among all 640,000 compounds or so, about 9,300 (1.5%) were called active. The list comes from a sample in which actives are over-represented; it also holds similar structures and randomly drawn compounds. Values without a mark were called inactive. Rule as the data show it: active = inhibition above about 32%; inactive = the rest.

Experiment: TEAD-YAP interaction inhibition, primary screen, TEAD-YAP interaction inhibitor project, luminescence, HEK-TIYL cells (AID 1259422);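 also: 0% = median of test compound wells and 100% = reference inhibitor wells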
Conditions: TEAD-Gal4/YAP UAS-luciferase luminescence, at 9.12 µM, active compounds read high

For CCCCNc1cc(-c2cccc(OC)c2)ncn1, the inhibition was 64.6% (active).
For CCCNc1ccc2ncc(-c3cccc(OC)c3)n2n1, the inhibition was 59.2% (active).
In the case of Oc1c(CN2CCCC2)cc(COCc2ccccc2)c2cccnc12, the inhibition is reported as 63% (active).
With N#Cc1ccc(C(=O)Nc2ccc(Cc3ccncc3)cc2)c(F)c1 the inhibition was 55.3% (active).
For O=C(/C=C/c1ccc2c(c1)OCCO2)c1ccc(O)cc1, the inhibition was 63.9% (active).
In the case of Cc1ccc2nc(-c3ccc(Br)cc3)cn2c1, the inhibition is reported as 75.2% (active).
For Brc1ccc2nc(-c3cccs3)cn2c1, the inhibition was 37.5% (active).
In the case of CC(C)(C)c1ccc(OCC(=O)Nc2cc([N+](=O)[O-])ccc2O)cc1, the inhibition is reported as 77.8% (active).
In the case of COc1ccccc1Nc1nc(-c2cc3cccc(OC)c3oc2=O)cs1, the inhibition is reported as 58% (active).
For CCc1cc2c(C)cc(=O)oc2cc1OCC(=O)NCc1ccco1, the inhibition was 42.8% (active).
In the case of Nc1c(C(=O)O)cnn1-c1ccccc1, the inhibition is reported as 35.4% (active).
With O=C1OCC2=C1C(c1ccc([N+](=O)[O-])cc1)c1cc3c(cc1N2)OCO3 (stereo unspecified) the inhibition was 51.2% (active).
With COc1ccccc1C1C2=C(COC2=O)Nc2cc3c(cc21)OCO3 (stereo unspecified) the inhibition was 54% (active).
For COc1cc(Nc2ccnc(Nc3ccc(N4CCOCC4)cc3)n2)cc(OC)c1OC, the inhibition was 72.7% (active).
In the case of Cn1nccc1C(=O)NC1CCCc2c1cnn2-c1ccc(F)cc1F (stereo unspecified), the inhibition is reported as 55.8% (active).
With CC[C@]1(O)CC2CN(CCc3c([nH]c4ccccc34)[C@@](C(=O)OC)(c3cc4c(cc3OC)N(C=O)[C@H]3[C@@](O)(C(=O)OC)[C@H](OC(C)=O)[C@]5(CC)C=CCN6CC[C@]43[C@@H]65)C2)C1 (stereo partly specified) the inhibition was 50.8% (active) and 57.9% (active) and 55.9% (active).
For COc1cc(NS(=O)(=O)c2ccc3ccccc3c2)c2ncccc2c1, the inhibition was 38.5% (active).
For Nc1c(C(=O)NCc2ccccc2)nnn1Cc1cccc(Cl)c1, the inhibition was 37% (active).
With CCOc1ccc(-n2c(-c3ccc4c(c3)OCCO4)c[n+]3c2CCCCC3)cc1 the inhibition was 85.2% (active).
With COc1ccc2c(c1OC)C(=O)N(c1ccc(O)cc1)C2 the inhibition was 67.1% (active).
In the case of O=[N+]([O-])c1ccccc1S(=O)(=O)Nc1cccc2cccnc12, the inhibition is reported as 32.8% (active).

First: CCCNc1ccc2ncc(-c3ccco3)n2n1
Second: COc1cccc(-c2cnc3ccc(NCc4ccco4)nn23)c1
The inhibition of the first is lower: 3.49% for the first, 8.66% for the second.

Compared with CCCNc1cc(-c2cccc(N)c2)ncn1, c1ccc(OCCNc2cc(-c3ccccc3)ncn2)cc1 is lower in inhibition: -10.6% for the first, -25.8% for the second.

Compared with CCOc1cc(-c2nc3sc4c(c3c(=O)[nH]2)CCCC4)cc(Br)c1OCc1ccccc1F, CCOc1ccc2c(=O)c(-c3ccc4c(c3)OCCCO4)c(C)oc2c1 is lower in inhibition: -1.86% for the first, -7.66% for the second.

Compared with CCN(CC)C(=O)c1sc(NC(=O)c2cccc(OC)c2)c(C(=O)OC(C)C)c1C, CCOC(=O)c1cccc(NC(=O)Cn2cc3c(n2)CCCCC3)c1 is higher in inhibition: 7.6% for the first, 8.83% for the second.

First: O=S(=O)(/C=C/c1ccccc1)N1CCN(CC(O)COCc2ccccc2)CC1 (stereo unspecified)
Second: COc1ccc(CN2CCN(Cc3cccnc3)CC2)cc1OCc1ccccc1
The inhibition of the first is lower: 1.15% for the first, 8.2% for the second.

Going from Cc1ccc(S(=O)(=O)N(CC(=O)N2CCCC2)c2ccc(Cl)cc2C)cc1 to Cc1cc(Cl)ccc1NC(=O)COc1ccc([N+](=O)[O-])cc1, the inhibition falls from 2.4% to -9.13%.

Compared with Cc1ccc(/C=N/NC(=O)c2ccc(Cl)cc2O)o1, CCOc1ccc(NC(=O)c2ccc(C#N)cc2F)cc1 is higher in inhibition: -20.5% for the first, -9.3% for the second.

First: Oc1c(CN2CCN(c3cccc(Cl)c3)CC2)cc(Br)c2cccnc12
Second: O=C(Cc1cccc(Cl)c1)NCc1ccccc1
The inhibition of the first is higher: 5.69% for the first, -42.3% for the second.

Compared with CCOC(=O)c1ccc(NC(=O)c2ccc(C#N)cc2F)cc1, N#Cc1ccccc1S(=O)(=O)Nc1ccc(Cl)cc1 is higher in inhibition: -1.23% for the first, 7.64% for the second.

Compared with O=C(/C=C/c1ccccn1)c1ccc2c(c1)OCO2, COc1cccc(/C=C/C(=O)c2ccc3c(c2)OCCO3)c1 is lower in inhibition: -21.2% for the first, -34.3% for the second.

First: COCCNc1c(C(C)Cc2ccc3c(c2)OCO3)nc2cnccn12 (stereo unspecified)
Second: O=C(CNC1CCCC1)NCc1ccc2c(c1)OCO2
The inhibition of the first is higher: -1.93% for the first, -2.55% for the second.

First: Cn1c(=O)cc(OCC(=O)NCCN2CCOCC2)c2ccccc21
Second: CCN1CCN(CC(=O)NCc2ccccc2Cl)C(=O)C1=O
The inhibition of the first is lower: -3.6% for the first, 2.39% for the second.

Going from c1ccc(-c2nc3nc(-c4cccs4)cn3nc2-c2ccccc2)cc1 to N#Cc1ccc(-c2cccs2)nc1SCc1ccc(Br)cc1, the inhibition rises from -28.9% to -20.2%.

First: O=C(Nc1ccc(-c2cn3ccccc3n2)cc1)c1ccc(Br)cc1
Second: Cc1ccccc1-n1c(-c2ccc(Br)cc2)n[nH]c1=S
The inhibition of the first is higher: -5.14% for the first, -9.56% for the second.

First: CC1=C(C(=O)Nc2cccc(Cl)c2)C(c2ccc([N+](=O)[O-])cc2)NC(=O)N1 (stereo unspecified)
Second: COc1ccc(Cn2nnc(C(=O)Nc3cccc(Cl)c3)c2N)cc1
The inhibition of the first is higher: -2.46% for the first, -9.56% for the second.

Compared with COc1ccc(NC(=O)c2ccc([N+](=O)[O-])o2)cc1OC, COc1ccc(CCNC(=O)CCS(=O)(=O)c2cccc3cccnc23)cc1OC is higher in inhibition: 5.63% for the first, 10.6% for the second.

Compared with CCOC(=O)C1=C(C)N=c2s/c(=C\c3ccc(-c4ccc([N+](=O)[O-])cc4)o3)c(=O)n2C1c1cccs1 (stereo unspecified), COc1cccc2cc(-c3nc(-c4ccc(C)cc4C)cs3)c(=O)oc12 is lower in inhibition: 6.56% for the first, 1.78% for the second.

First: O=C(N/N=C/c1ccc2c(c1)OCO2)C12CC3CC(CC(C3)C1)C2
Second: COc1cc(C2CC(=O)Nc3cc4c(cc32)OCO4)ccc1O (stereo unspecified)
The inhibition of the first is lower: -46.5% for the first, -0.17% for the second.

Compared with CC(C)(C)c1ccc(OCC(=O)Nc2ccccc2[N+](=O)[O-])cc1, CCC(C)c1ccc(OCC(=O)NCc2ccco2)cc1 (stereo unspecified) is lower in inhibition: 2.77% for the first, -13.8% for the second.

First: O=C(CSc1nc2[nH]ncc2c(=O)n1-c1ccccc1)Nc1ccc(Br)cc1F
Second: O=C(CN1C(=O)COc2ccc(Cl)cc21)Nc1ccccc1F
The inhibition of the first is higher: 8.04% for the first, 3.36% for the second.

Going from CCOC(=O)C1CCCCN1Cc1cc(Br)ccc1O (stereo unspecified) to COC(=O)CNC(=O)CC1C(=O)NCCN1Cc1ccc(F)cc1 (stereo unspecified), the inhibition falls from 7.45% to -2%.

First: COc1ccc(C)cc1NC(=O)CN1C(=O)C(C)N(c2ccc(C)cc2)C1=O (stereo unspecified)
Second: COc1ccc(N2Cc3cccc(C(=O)NCC(OC)OC)c3C2=O)cc1
The inhibition of the first is higher: 8.14% for the first, -8.73% for the second.

Going from C=CCn1c(=S)[nH]c2sc3c(c2c1=O)CCCCC3 to S=c1[nH]nc(N2CCOCC2)n1Cc1ccccc1, the inhibition falls from 8.8% to 2.61%.

Compared with COc1cccc(Nc2nc(-c3cc4cccc(OC)c4oc3=O)cs2)c1, COc1cc(Nc2ccnc(Nc3ccncc3)n2)cc(OC)c1OC is higher in inhibition: -12.4% for the first, 3.91% for the second.

Going from CCN(C(=O)C1CCC1)c1nnc(-c2ccc(OC)cc2)s1 to Cc1ccc2nc(C3CCN(CC(=O)NCc4ccccc4)CC3)[nH]c2c1, the inhibition rises from -89.3% to 7.44%.

Going from O=C(COc1cc(Cl)ccc1Cl)NCc1ccco1 to CCOC(=O)c1cc(S(=O)(=O)NCc2ccc(Cl)cc2)cn1C, the inhibition rises from -2.94% to 2.16%.

First: O=C(Cc1ccccc1)Nc1c(C(=O)N2CCCCCC2)cnn1-c1ccccc1
Second: Cn1cc(S(=O)(=O)N2CCCC2)cc1C(=O)N1CCC(Cc2ccccc2)CC1
The inhibition of the first is lower: -25.7% for the first, -7.23% for the second.

Going from Cc1ccc(-n2ncc(C(=O)O)c2-n2cccc2)cc1 to CC(C)[C@@H](Cn1nnc2ccccc21)NC(=O)c1ccc(N2CCCCS2(=O)=O)cc1, the inhibition falls from 1.07% to -3.11%.

Compared with COc1ccc(C2CC(=O)C3=C(C2)Nc2ccccc2NC3c2cc3c(cc2[N+](=O)[O-])OCO3)cc1 (stereo unspecified), O=S(=O)(c1ccc2ccccc2c1)N1CCSC1c1ccc2c3c(cccc13)CC2 (stereo unspecified) is higher in inhibition: -38.4% for the first, -6.22% for the second.

Compared with Cn1c2c(c(=O)n(C)c1=O)C(c1ccc(F)cc1)C1=C(COC1=O)N2 (stereo unspecified), COc1ccccc1C1C2=C(COC2=O)Nc2c1c(=O)n(C)c(=O)n2C (stereo unspecified) is lower in inhibition: 13.2% for the first, 6.62% for the second.

Compared with CCc1ccccc1N(CC(=O)Nc1cccc(F)c1)S(C)(=O)=O, COC(=O)c1cccc(NS(=O)(=O)c2ccc3ccccc3c2)c1C is higher in inhibition: -13.9% for the first, -7.45% for the second.

Compared with CCNS(=O)(=O)c1ccc(NC(=O)CCOCC)cc1, CCOc1ccc(C(=O)CCC(=O)OCC(=O)c2ccc3c(c2)OCCO3)cc1 is lower in inhibition: 9.16% for the first, 5.42% for the second.

Compared with COC(=O)c1cc(C(=O)N2CC(C)CC(C)C2)cc([N+](=O)[O-])c1 (stereo unspecified), Cn1nccc1C(=O)N1CCC[C@@H]2CN(C(=O)Cc3ccc(F)cc3)CC[C@H]21 is higher in inhibition: 1.59% for the first, 6.31% for the second.

First: c1ccc(Nc2nccc(Nc3ccc(N4CCOCC4)cc3)n2)cc1
Second: O=S(=O)(Nc1cccc2cccnc12)c1ccc(S(=O)(=O)N2CCCCC2)cc1
The inhibition of the first is lower: 16.2% for the first, 23.6% for the second.

Going from O=C(NC1CCCc2ccccc21)c1ccc2nccnc2c1 (stereo unspecified) to O=[N+]([O-])c1ccccc1Oc1cccc2cccnc12, the inhibition falls from -5.54% to -9.26%.

Compared with Cc1cc(C(=O)N(Cc2ccccc2)C(C)C2CC2)c(Cl)cc1Cl (stereo unspecified), Cc1noc(C)c1NC(=O)N1CCC2(CC1)OCc1ccccc1O2 is higher in inhibition: -10.9% for the first, -5.79% for the second.

First: COc1cc(NS(=O)(=O)c2c(C)ccc3nsnc23)c2ncccc2c1
Second: Cc1cc(NCCCn2ccnc2)n2nc(C)c(-c3cccs3)c2n1
The inhibition of the first is higher: -0.3% for the first, -74.5% for the second.

COc1ccc2c(c1OC)C(=O)N(c1ncn[nH]1)C2 showed an inhibition of 3.4%.
